# Assay outcomes deposited in PubChem BioAssay by National Center for Advancing Translational Sciences (NCATS).
# FEN1 inh-1: inhibitors of human flap endonuclease 1; Potency, µM (titrated, usually from 114 µM), without a hit: at the top dose activity change, negative = inhibition, most hits filed as inhibitors; Recombinant FEN1 flap cleavage, fluorescence, 15 min; AID 588795; 390,000 tested, 0.35% active; P39748; further: on the % scale 0 is the no-effect control and ±100 the full control effect; nearly all actives have a fitted effect of over 65% in size
#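 Nuclease activity of 10 nM FEN1 was measured after 15 min of room-temperature exposure to titrated compounds, by adding 50 nM flap substrate and reading plates at 0 and 15 min.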
# RECQ1 inh: RECQ1 (human) helicase inhibition; P46063; AID 2549; Potency, µM (series often up to 57.3 µM), inactives show at the top dose activity, negative = inhibition, most hits filed as inhibitors; RECQ1 DNA unwinding, red fluorescence kinetic read; 240,000 tested, 0.54% active;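 further: plate controls were vehicle for no effect and no enzyme for full effect; nearly all actives have a fitted effect of over 30% in size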
#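 50 nM RECQ1T1 preincubated 15 min with compound in Tris pH 8.0 buffer with MgCl2, DTT, Tween-20 and 2.5 ug/ml poly(dI-dC); started with 200 nM TAMRA/BHQ-2 forked duplex and 2 mM ATP. Unwinding read as fluorescence (525/598 nm), two reads 2 h apart.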
# BLM helicase inh: Bloom syndrome helicase (human) inhibition; P54132; recombinant BLM DNA unwinding, fluorescence dequenching; Potency, µM (doses to about 56.1 µM), without a hit: at the top dose activity change, negative = inhibition, most hits filed as inhibitors; 350,000 tested, 0.2% active; AID 2528;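 further: plate controls were vehicle for no effect and no enzyme for full effect; nearly all actives have a fitted effect of over 35% in size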
# APEX1 inh: inhibitors of human APE1 endonuclease. 350,000 tested, 0.35% active. Potency, µM (titrated, usually from 65.8 µM), for inactives: at the highest dose activity change, negative = inhibition, actives largely listed as inhibitors. P27695. recombinant APE1, TAMRA/BHQ-2 abasic DNA cleavage fluorescence;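 further: plate controls were vehicle for no effect and reference inhibitor for full effect; nearly all actives have a fitted effect of over 55% in size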
#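 Activity was derived from the fluorescence gain between first and third kinetic reads (60 s intervals, ex 525/em 598 nm) after 50 nM THF-abasic TAMRA/BHQ-2 duplex was added to 0.75 nM APE1 preincubated 15 min with compound.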
# TDP1 block: TDP1 (human) enzyme inhibition. Q9NUW8. recombinant TDP1, AlphaScreen DNA substrate cleavage. Potency, µM (doses to about 130 µM), inactives show at the top dose activity change, negative = inhibition, usual class: inhibitors. 350,000 tested, 0.28% active. AID 485290; further: on the % scale 0 is the no-effect control and ±100 the full control effect; nearly all actives have a fitted effect of over 40% in size
# Target sequence (Q9NUW8 whole entry, looked up): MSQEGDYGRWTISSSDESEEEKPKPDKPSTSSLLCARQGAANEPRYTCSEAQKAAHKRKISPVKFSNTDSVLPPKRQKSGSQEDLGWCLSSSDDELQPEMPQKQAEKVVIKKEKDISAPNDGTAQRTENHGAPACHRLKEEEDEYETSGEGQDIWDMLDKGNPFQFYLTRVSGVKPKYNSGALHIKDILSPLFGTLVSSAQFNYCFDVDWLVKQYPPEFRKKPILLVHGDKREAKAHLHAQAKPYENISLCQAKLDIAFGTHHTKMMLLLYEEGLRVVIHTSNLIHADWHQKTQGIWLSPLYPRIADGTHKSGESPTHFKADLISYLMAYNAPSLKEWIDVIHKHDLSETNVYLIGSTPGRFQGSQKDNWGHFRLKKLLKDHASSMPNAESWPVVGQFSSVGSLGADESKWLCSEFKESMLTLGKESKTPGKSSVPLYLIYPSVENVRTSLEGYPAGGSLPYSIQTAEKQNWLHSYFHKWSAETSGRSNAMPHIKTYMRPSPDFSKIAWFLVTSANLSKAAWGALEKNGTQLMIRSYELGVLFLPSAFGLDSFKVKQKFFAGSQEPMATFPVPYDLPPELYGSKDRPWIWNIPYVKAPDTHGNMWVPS
#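 AlphaScreen read-out: signal falls as enzyme removes the 3' tyrosine-FITC from a 5'-biotinylated DNA oligo (15 nM, 5 min, RT). Enzyme was E. coli-made recombinant Tdp1 at 1 nM, exposed to compound for 15 min beforehand; beads 10 ug/ml, 10 min.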
# FEN1 inh-2: FEN1 inhibition, cherry-pick retest; shares compounds with FEN1 inh-1; FEN1 flap cleavage, TAMRA/BHQ2 fluorogenic DNA substrate; Potency, µM, hits mostly inhibitors; 880 tested, 79% active; AID 720498; further: nearly all actives have a fitted effect of over 60% in size
# * hit, by the source's call; i = inactive; ? = inconclusive; · = no result given; [ ] = remark or other dose. An excerpt weighted towards active compounds, which were near 0.92% of everything screened. The call rests on the fitted dose curve; in most records, active means well fitted curve in the direction sought with a large enough effect; inconclusive means small, poorly fitted or top-dose-only effect, or another doubt; inactive means no such curve, though single readings can be large; an effect the other way counts as inactive or inconclusive. Potency means the concentration at half of the fitted maximal effect.
SMILES,FEN1 inh-1,RECQ1 inh,BLM helicase inh,APEX1 inh,TDP1 block,FEN1 inh-2
CC1CCCCC1NC(=S)NC(=O)c1ccccc1Cl (configuration not stated),-14%,·,·,-14%,-5%,·
CC(=O)c1cccc(NC(=O)c2cccc(N3C(=O)c4ccccc4C3=O)c2)c1,?,·,-17%,10%,·,?
O=C(O)CN1C(=O)/C(=C\c2ccc(OC(=O)c3ccco3)cc2)SC1=S,-5%,·,1%,6%[12.4 µM],-14%,·
CC(=O)/C=C/c1ccccc1Oc1c(F)c(F)nc(F)c1F,-23%,·,-6%,-7%,·,·
CC(NC(=O)COC(=O)c1ccc([N+](=O)[O-])o1)c1ccccc1 (configuration not stated),?,·,·,-27%,0%,15*
O=C(CNC(=O)c1ccc2ccccc2c1)OC(C(=O)Nc1cc(C(F)(F)F)ccc1Cl)c1ccccc1 (configuration not stated),·,·,·,·,-13%,·
CN1C=C/C(=C\c2cc[n+](C)c3ccccc23)c2ccccc21,28µM*,-7%,?,3%,7%,8.5*
COc1ccc(N2CCN(CC(=O)NC(=O)NCc3ccco3)CC2)cc1,7%,-11%,-1%,-2%,5%,·
CN(C)CCNc1ncnc2ccc(-c3ccc4c(c3)OCO4)cc12,·,·,·,·,·,30*
O=c1cc(-c2ccc(O)c(-c3c(O)cc(O)c4c(=O)cc(-c5ccc(O)cc5)oc34)c2)oc2cc(O)cc(O)c12,45µM*,-17%,-8%,-5%,7%,48*
COC(=O)c1sc2nc(-c3ccco3)ccc2c1N,-7%,-27%,-9%,?,-13%,·
O=C(NC(c1ccco1)c1cc(Cl)c2cccnc2c1O)c1ccsc1 (configuration not stated),·,·,·,·,·,?
CC(OC(=O)c1ccc([N+](=O)[O-])s1)C(=O)NC1CCCCC1C (configuration not stated),-20%,·,·,2%,0%,12*
Cc1ccccc1NC(=O)c1cc2c(-c3ccccc3)nn(-c3ccccc3)c2s1,-7%,·,-6%,·,6%,·
O=C1CC(=O)NC(SCC(=O)Nc2ccccc2[N+](=O)[O-])=N1,?,·,-17%,-42%,·,?
Cc1cc2[nH]c3c(=O)n(Cc4ccccc4F)ncc3c2s1,·,·,·,·,0%,·
COc1ccc(-c2nn(-c3ccccc3)cc2/C=C2/SC(=S)N(CCC(=O)O)C2=O)c(C)c1,?,·,?,?,40µM*,67*
CC(OC(=O)/C(C#N)=C/c1ccc(N(C)C)cc1)C(=O)N(C)c1ccccc1 (configuration not stated),50µM*,·,·,24µM*,-5%,38*
Cc1ccc(C(=O)Nc2ccc(-c3nc4ccccc4[nH]3)cc2)cc1Br,·,·,·,·,·,60*
CCN(CC)CCOC(=O)c1ccc(NC(=O)c2nn(-c3ccc(C)cc3)c(=O)c3c2c2ccccc2n3C)cc1,4%,·,29%,·,-2%,·
Cc1sc2c(c1C)c(=O)n(Cc1ccccc1)c(=O)n2Cc1ccc(F)cc1,-6%,·,-3%,·,-3%,·
O=C(COC(=O)c1ccc([N+](=O)[O-])o1)Nc1ncc(Cl)cc1Cl,?,·,·,-29%,-8%,11*
COC(=O)CCC(=O)N1CCc2cc(S(=O)(=O)N3CCc4ccccc43)ccc21,-12%,-3%,-5%,11%,3%,·
Cc1cccc(NC(=O)COC(=O)c2ccc([N+](=O)[O-])o2)c1C,?,i,-3%,?,-2%,21*
O=C(COC(=O)c1ccc([N+](=O)[O-])o1)NCCc1ccccc1,?,·,·,-1%,-3%,9.5*
SMILES,FEN1 inh-1,RECQ1 inh,BLM helicase inh,APEX1 inh,TDP1 block,FEN1 inh-2
COc1ccc(C2Nc3ccccc3C(=O)N2Cc2ccccc2C)cc1COc1ccc(NC(C)=O)cc1 (configuration not stated),·,·,·,·,-2%,·
COc1ccc(OC)c(Nc2nc(NCCO)c3ccccc3n2)c1,?,·,-27%,-21%,·,?
COc1ccc(NC(=O)COC(=O)c2ccc([N+](=O)[O-])o2)cc1Cl,?,i,0%,-10%,5%,21*
CN(C)CCNc1ccc(CO)c2oc3ccc(O)cc3c(=O)c12,35µM*,·,·,·,·,30*
O=C1c2cccc(NCCCNCCO)c2C(=O)c2cccc(NCCCNCCO)c21,3.5µM*,·,·,·,·,4.3*
COc1ccc(Cn2c(C)nc3c(c2=O)c2nc4ccccc4nc2n3Cc2ccco2)cc1,40µM*,·,·,·,·,?
Cc1ccc(-c2nc(C(=O)NCCCN(C)C)cc3c2[nH]c2ccccc23)cc1,?,·,169%,-8%,·,38*
CN(C)CCN(C)Cc1c2ccccc2c(CN(C)CCN(C)C)c2ccccc12,50µM*,·,34%,23%,·,?
CC[n+]1ccc(/C=C/c2ccc(N(C)C)cc2)c2ccccc21,40µM*,35µM*,-28%,10%,6%,48*
COc1ccccc1NC(=O)CSc1nnc(-c2ccc(NC(C)=O)cc2)n1C,-1%,-17%,-6%,14%,9%,·
O=S(=O)(c1ccc2c(c1)OCCO2)N1CCN(S(=O)(=O)c2ccc3c(c2)OCCO3)CC1,·,·,·,-4%,0%,·
CC(=O)Nc1ccc(/C(C)=N/Nc2nc(Nc3ccccc3)nc(N3CCOCC3)n2)cc1,-17%,-2%,-2%,0%,-1%,·
c1ccc(C2CC(c3cccs3)=NN2c2ccccc2)cc1 (configuration not stated),?,-4%,-14%,-4%,·,·
Cc1ccc2occ(CC(=O)Nc3ccc(S(=O)(=O)N4CCCC(C)C4)cc3)c2c1 (configuration not stated),-16%,·,-14%,·,0%,·
O=[N+]([O-])c1cccc2c(S(=O)(=O)N3CCCCC3)cccc12,-21%,·,-10%,45%,5%,·
COc1cccc(NC(=O)Cn2cc(C(=O)c3ccc(C)cc3)c(=O)c3cc(OC)ccc32)c1,79µM*,·,?,9%,?,?
CC1=NN(c2ccc(C(=O)OC(C)C)cc2)C(=O)/C1=C\C=C\c1ccco1,-9%,6%,-12%,8%,0%,·
COc1cc(NS(=O)(=O)c2ccc(NC(=S)NC(=O)/C=C/c3ccco3)cc2)ncn1,13µM*,i,3%,?,·,60*
Cc1c(Br)c(=O)oc2c(Br)c(O)c(O)cc12,28µM*,i,7.9µM*,3%,5%,30*
O=C(COC(=O)c1ccc([N+](=O)[O-])o1)Nc1cccc(S(=O)(=O)N2CCOCC2)c1,28µM*,-3%,-4%,11%,6%,19*
Cc1csc2c1c(=O)n(O)c(=O)n2Cc1ccccc1,·,·,·,·,·,0.11*
O=C(OCC(=O)N1CCCc2ccccc21)c1ccc(Br)o1,-4%,-14%,0%,-9%,4%,·
